Lassa entry: Lassa virus entry inhibition; 18,000 compounds, 4.1% hits; Lassa virus pseudotyped entry inhibition, cell-based qHTS; Potency, µM (highest dose often 49.2 µM), hits mostly inhibitors
MARV entry inh: blocks Marburg virus binding or cell entry. 18,000 compounds, 6.5% hits. AID 720532. Marburg virus pseudotype entry/binding inhibition, cell-based. Potency, µM (highest dose often 49.2 µM), most hits filed as inhibitors
Hits are given with their value; n = inactive; u = inconclusive; x = no result shown; ! = not active in a repeat; [ ] = another dose, or the depositor's remark. Most compounds without a hit are left out; they make up all but 7.1% or so of the library. Calls come from the whole dose curve; tested in HEK293 cells.

SMILES	Lassa entry	MARV entry inh
C[C@]12CCC3C(CC[C@]4(O)C[C@@H](O)CC[C@]34C=O)[C@@]1(O)CC[C@@H]2C1=CC(=O)OC1 (some centres undefined)	1µM	u
C[C@H]1CCCC(=O)CCC/C=C/c2c(O)cc(O)cc2C(=O)O1	n	n
O=[N+]([O-])c1ccc(-c2nc(-c3ccc(F)cc3)c(-c3ccncc3)[nH]2)cc1	n	11µM
COc1ccc(CN2CCCC(c3nc(-c4ccncc4)ncc3-c3ccccc3C)C2)c(OC)c1 (centres undefined)	18µM	3.5µM
CCCCC(=O)NCCc1c(Cc2ccccc2)[nH]c2ccccc12	u	n
CCC1(C2CCN(Cc3c(C)[nH]c4ccccc34)CC2)NC(=O)N(Cc2ccc3c(c2)OCO3)C1=O (centres undefined)	n	n
NS(=O)(=O)c1ccc(Nc2cc(-c3ccc(O)c(F)c3)[nH]n2)cc1	n	n
COc1cccc(CN2CCCC(c3nc(-c4ccncc4)ncc3-c3ccccc3)C2)c1O (centres undefined)	n	11µM
COc1c(C=O)c(=O)[nH]c2c(OC)cccc12	n	n
CCCCCCCCCCCC[n+]1ccc2ccccc2c1	8.9µM	11µM
CC(=O)OC[C@H]1O[C@H](CCON=C(C)CCC(=O)OC[C@H]2O[C@H](C#Cc3ccccc3)C=C[C@H]2Oc2ccc(C)cc2)C=C[C@H]1OC(C)=O	n[8.59 µM]	n[8.59 µM]
O=C(c1cccnc1)C1CCCN(Cc2ccc3c(c2)CN(C(=O)c2cccs2)CCO3)C1 (centres undefined)	n	n
O=[N+]([O-])c1ccc(/C=N\O)o1	n	n
O=S1(=O)c2cccc(Cl)c2OC[C@H](c2ccccc2)N1Cc1cccc(F)c1	x	n
O=C(NCCCN1CCCCCC1)C(c1ccccc1)C1CCCCC1 (centres undefined)	u	10µM
O=P1(O)OP(=O)(O)OP(=O)(O)O1.[Al]	n	n
C=NCc1cc2c(OC[C@@H](O)CNC(C)(C)C)cccc2[nH]1	n	u
CC(=Nc1ccccc1N)c1c(C)cc(=O)n(O)c1O	n	n
CC(C)[C@H](CO)Nc1nc(Nc2cccc(Cl)c2)c2ncn(C(C)C)c2n1	28µM	n
Oc1ccc(Cl)cc1CN1CCOc2c(O)cc(-c3nc4ccccc4s3)cc2C1	1.58µM	n
COC1=CC2C(=O)C(C1=O)C1c3ccccc3CC21 (centres undefined)	n[8.59 µM]	n[8.59 µM]
CC(=O)OC[C@H]1O[C@H](C#Cc2ccc(C)cc2C)C=C[C@H]1OC(C)=O	u	n[8.59 µM]
COc1ccc(-c2oc3cc(OC)c(OC(C)=O)c(OC)c3c(=O)c2OC)cc1OC(C)=O	0.32µM	n
CN(C)C(=O)OC1=C(c2ccccc2)Sc2ccccc2-n2cccc21	u	n
COc1cc(OC)cc(C(=O)NCC2Cc3cccc(-c4nc(C)cnc4C)c3O2)c1 (centres undefined)	n	n
SMILES	Lassa entry	MARV entry inh
CCCCn1c(=O)c2[nH]c(C34CC5CC(CC3C5)C4)nc2n(CCCO)c1=O	n	n
Cc1cc2c(c(=O)n1Cc1ccccc1)[C@H]1O[C@](c3ccsc3)(Cc3cc(C#N)ccc31)O2	n[8.59 µM]	n[8.59 µM]
CC(CCC(=O)OC[C@H]1O[C@H](C#Cc2ccccc2)C=C[C@H]1Oc1ccc(C)cc1)=NO[C@H](C)c1cn([C@H](CO)Cc2ccccc2)nn1	x	n[8.59 µM]
CN(CCc1ccc(Cl)c(Cl)c1)CC(O)COc1ccc(NS(C)(=O)=O)cc1 (centres undefined)	n	u
COc1ccc([C@H]2Sc3ccccc3N(CCN(C)C)C(=O)[C@H]2OC(C)=O)cc1	u	n
COc1cc(NS(C)(=O)=O)ccc1Cc1c2ccccc2nc2ccccc12	u	2µM
CN(C)c1cccc(CN2CCN(c3ccccc3)CC2)c1	n	n
CCCCCCCC1=Cc2ccccc2C(C(C(=O)OC)C(=O)OC)N1C(=O)OC (centres undefined)	n[8.59 µM]	n[8.59 µM]
CC(C)COC[C@H](CN(Cc1ccccc1)c1ccccc1)N1CCCC1	n	6.31µM
O=C(O)COc1ccccc1/C=N/NC(=O)c1ccncc1	n	n
c1nc(NC2CCNCC2)c2cc(-c3ccc4c(c3)OCO4)ccc2n1	n	u
C=CCN=C1NC(c2cccc(F)c2)C(C(=O)OC)=C(C)N1Cc1ccccc1 (centres undefined)	n[8.59 µM]	u
Cc1cc(O)c2c(c1)C(=O)c1cccc(O)c1C2=O	n	n
CC(C)COCC(CN(Cc1ccccc1)c1ccccc1)N1CCCC1 (centres undefined)	14µM!	6.3µM
COc1cccc(CN2CCC(c3nnc(SCC4CCCO4)n3C)CC2)c1O (centres undefined)	n	n
O=C1CCc2ccc(OCCCCN3CCN(c4cccc(Cl)c4Cl)CC3)cc2N1	u	n
COc1cc(/C=C\C(=O)N2CCC=CC2=O)cc(OC)c1OC	u	8.9µM
Cc1ccc2c(c1)cc(CN(C)Cc1nc(C)cs1)c(=O)n2C	n	n
COc1cc2c(cc1OC)[C@@H]1CC(=O)[C@@H](CC(C)C)CN1CC2	n	n
O=C(O)c1[nH]n(-c2ccc(S(=O)(=O)O)cc2)c(=O)c1N=Nc1ccc(S(=O)(=O)O)cc1	4µM	u
COC(=O)C1=CO[C@@H](C)[C@@H]2CN3CCc4c([nH]c5ccccc45)[C@@H]3C[C@H]12	n	u

Bioassay records (PubChem BioAssay)
